Screening data as filed in PubChem.
CTSL1 counter = counter-screen for PFM18AAP inhibitors: inhibitors of F. hepatica cathepsin L1; recombinant F. hepatica cathepsin L1, Z-Leu-Arg-MCA fluorescence; inhibition, % at 5.96 µM; 300,000 compounds, 0.49% hits;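 active = inhibition above the mean of all tested compounds plus 3 SD, set per screening campaign, cut at about 17% in these data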;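 note: 0% = plate median of test compound wells and 100% = 1 µM Z-Phe-Ala-diazomethylketone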
PP5 primary = blocks human protein phosphatase 5 activity | P53041 | purified PP5c, OMFP substrate fluorescence | inhibition, % at 6.7 µM | 320,000 compounds, 0.18% hits;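 active = inhibition above the campaign's mean inhibition across all tested compounds plus 3 SD, cut at about 9.5% in these data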;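 note: 0% = DMSO only and 100% = 100 µM cantharidin control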
PAFAH1B3 inh = inhibitors of human PAFAH1B3 | Q15102 | recombinant PAFAH1B3, FP-rhodamine probe, fluorescence polarization | inhibition, % at 3.39 µM | 340,000 compounds, 0.28% hits | AID 492972;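 active = inhibition above the screen-wide average of all tested compounds plus 3 SD, cut at about 25% in these data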;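 note: 0% = enzyme with DMSO only and 100% = wells lacking PAFAH1B3 protein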
Target sequence (Q15102 whole entry, looked up): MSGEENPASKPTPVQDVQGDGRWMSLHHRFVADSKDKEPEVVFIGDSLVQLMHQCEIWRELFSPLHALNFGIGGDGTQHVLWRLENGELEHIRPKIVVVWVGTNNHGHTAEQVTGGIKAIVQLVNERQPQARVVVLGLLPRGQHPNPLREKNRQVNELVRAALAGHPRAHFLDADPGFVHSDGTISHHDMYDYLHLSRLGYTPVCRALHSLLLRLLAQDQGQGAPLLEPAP
PAFAH1B2 inh = PAFAH1B2 (human) inhibition | recombinant PAFAH1B2, FP-rhodamine activity probe, fluorescence polarization | inhibition, % at 3.39 µM | 340,000 compounds, 1.2% hits | P68402 | AID 492953;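 active = inhibition above the mean of all tested compounds plus 3 SD, cut at about 24% in these data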;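 note: 0% = enzyme with DMSO and 100% = wells lacking PAFAH1B2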
PAFAH2 inh = PAFAH2 (human) inhibition | Q99487 | recombinant PAFAH2, FP-rhodamine activity probe, fluorescence polarization | inhibition, % at 3.39 µM | 340,000 compounds, 0.99% hits | AID 492956;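 active = inhibition above the mean over all tested compounds plus 3 SD, cut at about 30% in these data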;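 note: inhibitors block probe labeling of enzyme so polarization drops; 0% = enzyme with DMSO and 100% = wells lacking PAFAH2 protein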
pPAFAH inh = inhibitors of human plasma PAF acetylhydrolase (pPAFAH) | Q13093 | recombinant pPAFAH, FP-rhodamine probe fluorescence polarization | inhibition, % at 3.39 µM | AID 463082 | 330,000 compounds, 1.5% hits;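 active = inhibition above the mean inhibition across the screen plus 3 SD, cut at about 25% in these data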;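 note: inhibitors block binding of the rhodamine activity-based probe so polarization drops; 0% = enzyme with DMSO and 100% = wells lacking pPAFAH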
Starred values were filed as active, the others as inactive; / = no result given. A selection: hits, their analogues and other compounds. The true share with any hit is near 3%.

SMILES	CTSL1 counter	PP5 primary	PAFAH1B3 inh	PAFAH1B2 inh	PAFAH2 inh	pPAFAH inh
O=C(CCN1C(=O)C2C3C=CC(C4CC34)C2C1=O)Nc1ccc(Cl)cc1O (configuration not stated)	0	0	2	2	3	5
c1ccc(Cc2nnc3sc(-c4cccnc4)nn23)cc1	22*	1	-1	3	2	2
FC(F)(F)c1nc2cc3nc4ccccc4[nH]c3cc2n1	-1	3	10	8	0	31*
COc1ccc(OC)c(C2=NS(=O)(=O)N(C)C(C(=O)NCc3ccco3)=C2)c1	1	4	3	3	-3	6
CC(C)(C)OC(=O)NCCCC1=CC2=CC(=O)C(C)(OC(=O)C3CCCC3)C(=O)C2=CO1 (configuration not stated)	-2	3	/	/	/	41*
Cc1ccc(NS(=O)(=O)c2ccc(C(=O)NC3CCN(Cc4ccccc4)CC3)cc2)cc1	/	/	7	4	-4	26*
CCCOC(=O)C1=C(C)NC2=C(C(=O)C(C(=O)OC)C(C)C2)C1c1ccc(N(CC)CC)cc1 (configuration not stated)	20*	6	-4	0	10	9
COc1ccc(/C=N/N2C(=O)CSC2=S)cc1	4	-1	2	3	-2	13
O=C(Nc1ccc(S(=O)(=O)Nc2ccc(F)cc2)cc1)c1ccc(CN2CCOCC2)cc1	-6	1	1	0	4	34*
CC(Oc1ccc2c(-c3ccccc3)cc(=O)oc2c1)C(=O)N1CCC[C@@H]1C(N)=O (some centres not stated)	42*	2	10	1	-6	7
COc1ccc(Cn2c(O)c(C=Nc3ccccc3C(=O)O)c3ccccc3c2=O)cc1	1	1	10	4	37*	27*
CCN(CC(=O)Nc1sc2c(c1C#N)CCC(C)C2)Cc1nc2ccccc2c(=O)[nH]1 (configuration not stated)	-1	5	2	27*	7	4
COc1ccc(C(CNC(=O)CSc2ccc(Br)cc2C)N2CCOCC2)cc1 (configuration not stated)	24*	3	5	17	1	8
N/C(=N\OS(=O)(=O)c1ccccc1)c1ccncc1	33*	-1	1	2	-5	-2
N#C/C(=C(/O)c1ccccc1F)c1nc2cc(C(F)(F)F)ccc2s1	-2	0	11	82*	25	2
Cc1nc(Cc2nnc(SCC(=O)Nc3c(C)cccc3C)o2)cs1	6	1	-11	6	2	0
COc1ccc(C)c2sc(N(CCN(C)C)C(=O)c3ccc4ccccc4c3)nc12	3	2	-2	-1	-4	1
Cc1cccc(CC(=O)Nc2ccc(C(=O)N3CCCCC3)cc2)c1	2	1	5	0	5	4
C[C@H](CO)N1C[C@H](C)[C@@H](CN(C)C(=O)NC2CCCCC2)Oc2ccc(NC(=O)Nc3ccccc3)cc2C1=O	/	/	12	-4	-5	4
Cc1ccc(S(=O)(=O)Oc2ccc(C3C4=C(CCCC4=O)N(CCC(=O)O)C4=C3C(=O)CCC4)cc2Cl)cc1	0	1	3	39*	6	2
COc1ccccc1C/C(N)=N/OC(=O)c1ccc(C)c([N+](=O)[O-])c1	-4	1	5	2	24	6
COC(C(=O)N/N=C(\C)c1ccc(C(C)(C)C)cc1)c1ccccc1 (configuration not stated)	/	/	2	7	-1	/
CC(=O)c1ccccc1OCc1ccc(S(=O)(=O)Cc2ccccc2)cc1	1	0	11	2	6	14
COc1cc(C2Nc3cccc4cccc(c34)N2)cc(OC)c1OC(C)=O	1	1	32*	7	-8	11
O=C(O)c1cccc(Nc2nc3ccccc3nc2NS(=O)(=O)c2cccs2)c1	4	-2	6	4	12	5
CC1CCC(C(C)C)C(OC(=O)CSc2nnc(N)s2)C1 (configuration not stated)	9	2	2	27*	7	-2
CNCCCC1c2ccccc2C=Cc2ccccc21	-1	5	4	8	5	-9
CO[C@H]1/C=C/O[C@@]2(C)Oc3c(C)c(O)c4c(O)c(c(C=NN5CCN(C)CC5)c(O)c4c3C2=O)NC(=O)/C(C)=C\C=C\[C@H](C)[C@H](O)[C@@H](C)[C@@H](O)[C@@H](C)[C@H](OC(C)=O)[C@@H]1C	0	4	11	8	3	18
